# In PubChem BioAssay AID623870 (Broad Institute, 2012):
# In all, about 390,000 compounds went through this assay and about 2,600 (0.67%) were called active.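 Rule for the calls: active = mean inhibition of replicates at least 50% and at least half of replicates each reaching 50%; inconclusive = half or more replicates reach 50% but mean below 50%; inactive = the rest.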 This excerpt belongs to a sample that is enriched for actives.
# Target: Transforming acidic coiled-coil-containing protein 3 (Homo sapiens) (UniProt Q9Y6A5)
# Assay: inhibitors of ARNT PAS-B binding to TACC3 – biochemical, AlphaScreen, single concentration, primary screen (AID 623870);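 note: 0% = complete ARNT plus TACC3 wells and 100% = ARNT alone without TACC3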
# Settings: AlphaScreen His-ARNT PAS-B/GST-TACC3 binding, luminescence; at 9.99 µM; hits give high values; TACC3 fragment carries E629A point mutation
row,SMILES,inhibition
1,CCOc1ncccc1C(=O)NCCc1ccc(OC)cc1,3.87% (inactive)
2,CN(C)C(=O)c1cccc(-c2ccc3c(c2)[C@H]2[C@H](CCN2S(=O)(=O)c2cn(C)cn2)[C@@H](CO)N3)c1,0.583% (inactive)
3,Cc1noc(C)c1NC(=O)Nc1cccc2c1O[C@H](CN(C)C(=O)Nc1c(C)noc1C)[C@@H](C)CN([C@@H](C)CO)C2=O,2.88% (inactive)
4,COc1cccc(/C=N\NC(=O)C2=NNC(=O)C2C)c1O (stereo not drawn),71.4% (active)
5,NC(=O)C1CCN(C(=O)COc2cccc3cccnc23)CC1,-5.01% (inactive)
6,O=C(C[C@H]1C[C@H]2c3cc(NC(=O)Nc4ccccc4F)ccc3O[C@H]2[C@H](CO)O1)NCc1ccccn1,-10.9% (inactive)
7,COc1ccc(S(=O)(=O)N2CCOCC2)c(C)c1C,-0.167% (inactive)
8,CCN(C[C@H]1[C@H](c2ccc(-c3ccccc3)cc2)[C@H](CO)N1CC1CC1)C(C)=O,2.62% (inactive)
9,O=C(NCCCn1ccnc1)c1cc(-c2ccccc2)on1,1.74% (inactive)
10,C[C@H](CO)N1C[C@H](C)[C@@H](CN(C)C)Oc2ccc(NS(=O)(=O)c3cccs3)cc2C1=O,-4.47% (inactive)
11,CC1=NNC(=O)C1CCC(=O)N/N=C\c1cccc(Cl)c1 (stereo not drawn),4.23% (inactive)
12,O=C(C[C@@H]1CC[C@H]2[C@@H](COC[C@@H](O)CN2C(=O)Nc2ccc(F)cc2)O1)NCC1CC1,1.68% (inactive)
13,CCCNC(=O)[C@H]1[C@H](CO)[C@H]2Cn3c(ccc(C4=CCCC4)c3=O)[C@H]2N1C(=O)CC,-1.64% (inactive)
14,N#C[C@@H]1[C@@H](c2ccc(-c3cccnc3)cc2)[C@H](CO)N1C(=O)Nc1ccc(F)cc1,-8.19% (inactive)
15,COC(=O)C[C@@H]1CC[C@@H]2[C@H](COc3ccc(NC(=O)c4ccccc4OC)cc3C(=O)N2C)O1,-6.13% (inactive)
16,Cc1noc(C)c1S(=O)(=O)N(C)C[C@@H]1OCCCC[C@H](C)Oc2ccc(NC(=O)Nc3ccc4c(c3)OCO4)cc2C(=O)N([C@H](C)CO)C[C@H]1C,-0.948% (inactive)
17,Oc1ccc(Br)cc1/C=N/Nc1ccccn1,44.2% (active)
18,O=C(C[C@H]1C[C@@H]2c3cc(NC(=O)C4CCOCC4)ccc3O[C@@H]2[C@H](CO)O1)NCC1CC1,-7.92% (inactive)
19,CC(C)(C)[S@](=O)N1Cc2cc(C(=O)N3CCCCC3)nc(-c3cccc(-c4ccccc4F)c3)c2[C@@H]1CCO,9.08% (inactive)
20,COc1ccc(-c2ccc([C@@H]3[C@@H](C#N)N(C(=O)C4CCC4)[C@@H]3CO)cc2)cc1,-0.479% (inactive)
21,O=C(COC(=O)CSc1nnc(-c2ccc(Cl)cc2)o1)Nc1cc(Cl)cc(Cl)c1,2.05% (inactive)
22,O=C(CCCO)N/N=C/c1cc(Br)ccc1O,80.7% (active)
23,O=S(=O)(c1ccccc1)N1C[C@@H]2[C@H](c3ccccc31)[C@H](CO)N2Cc1ccccn1,32.5% (active)
24,C[C@H]1CN([C@@H](C)CO)C(=O)c2cc(NC(=O)Cn3cnnn3)ccc2O[C@@H]1CN(C)C(=O)Nc1ccccc1,-0.158% (inactive)

row,SMILES,inhibition
1,O=C(NC[C@@H]1[C@@H](c2ccccc2)[C@@H](CO)N1Cc1ccccn1)C1CCC1,23.8% (active)
2,N#Cc1c(N2CCCCC2)nc(N)c2c(N)nc(SCC(=O)O)cc12,80.8% (active)
3,C[C@@H]1CCCCO[C@H](CN(C)C(=O)CCC(F)(F)F)[C@H](C)CN([C@@H](C)CO)C(=O)c2cc(NC(=O)CCCCCC(=O)Nc3ccccc3N)ccc2O1,0.568% (inactive)
4,Oc1cccc(/C=N/Nc2ccc(Cl)nn2)c1O,53.7% (active)
5,Fc1ccccc1/C=N/Nc1cc(N2CCCCC2)ncn1,22.7% (inactive)
6,O=C(NC1CCCC1)[C@H]1[C@H](CO)[C@H]2Cn3c(ccc(-c4ccccc4)c3=O)[C@H]2N1CCc1ccccc1,5.95% (inactive)
7,C[C@@H]1CN([C@@H](C)CO)C(=O)c2cc(NC(=O)C3CCCCC3)ccc2O[C@@H]1CN(C)S(=O)(=O)c1ccc(F)cc1,-1.9% (inactive)
8,C[C@H]1CN([C@@H](C)CO)C(=O)c2cc(N(C)C)ccc2O[C@@H]1CN(C)C(=O)Nc1ccc2c(c1)OCO2,12.1% (inactive)
9,Cc1ccc(OCC(=O)N2CCN(C(=O)c3cccnc3)CC2)cc1,-5.09% (inactive)
10,C[C@H](CO)N1C[C@H](C)[C@@H](CN(C)C)OCCCC[C@H](C)Oc2ccc(NC(=O)C3CCCCC3)cc2C1=O,-2.97% (inactive)
11,CO[C@H]1CN(C)C(=O)c2ccc(NC(=O)c3ccc4c(c3)OCO4)cc2OC[C@@H](C)NC[C@@H]1C,-11.2% (inactive)
12,CSc1cccc(NC(=S)N(C(C)C)C(C)c2ccccn2)c1 (stereo not drawn),19% (inactive)
13,O=S(=O)(c1ccc(F)cc1)N1CCCCN2[C@H](CO)[C@@H](c3ccc(C#CC4CCCC4)cc3)[C@H]2C1,5.01% (inactive)
14,C[C@H](CO)N1C[C@H](C)[C@@H](CN(C)Cc2ccncc2)Oc2ncc(C#CC3CC3)cc2C1=O,-1.14% (inactive)
15,C[C@@H]1CN([C@H](C)CO)C(=O)c2ccccc2-c2ccccc2CO[C@@H]1CN(C)S(=O)(=O)CC(F)(F)F,-0.141% (inactive)
16,NS(=O)(=O)c1ccc(CNC(=O)c2cnccn2)cc1,6.45% (inactive)
17,C[C@@H]1CN([C@@H](C)CO)C(=O)Cc2cc(NC(=O)Nc3ccc(F)cc3)ccc2O[C@@H]1CN(C)S(=O)(=O)c1ccccc1,2.95% (inactive)
18,Cc1noc(C)c1NC(=O)Nc1ccc2c(c1)C(=O)N([C@@H](C)CO)C[C@H](C)[C@H](CN(C)S(=O)(=O)c1cn(C)cn1)OCCCC[C@@H](C)O2,-9.38% (inactive)
19,CCCC(=O)Nc1ccc2c(c1)C(=O)N(C)C[C@@H](OC)[C@@H](C)CN(Cc1cncnc1)[C@@H](C)CO2,-2.89% (inactive)
20,COc1ccc(Nc2ncc(C(=O)N3CCN(c4ccccc4OC)CC3)c3ccccc23)cc1,1.33% (inactive)
21,CC(C(=O)Nc1ccc(O)c(C(=O)O)c1)N1C(=O)/C(=C/c2cccs2)SC1=S (stereo not drawn),55.9% (active)
22,CCOC(=O)N1CCN(C(c2cccnc2)c2ccc3cccnc3c2O)CC1 (stereo not drawn),61.4% (active)
23,Cc1ccc(S(=O)(=O)Nc2ccc3c(c2)C(=O)N([C@H](C)CO)C[C@H](C)[C@H](CN(C)S(C)(=O)=O)O3)cc1,-7.55% (inactive)
24,CCN(CC)c1ccc(/C=N/NC(=O)c2cnccn2)c(O)c1,53.5% (active)
